# Shown are actives, neighbours in structure and some others; about 5.3% of the full set was active somewhere.
# Tau ThT inhib: qHTS for Inhibitors of Tau Fibril Formation, Thioflavin T Binding; recombinant tau K18 P301L, heparin-induced fibrillization, ThT fluorescence; Potency, µM (series often up to 57.4 µM), without a hit: top-dose activity, negative = inhibition, hits mostly inhibitors; 270,000 compounds, 2.1% hits; Microtubule-associated protein tau (Homo sapiens), P10636; AID 1460, 2008; also: potency is read from the fitted curve at half-maximal effect; nearly all actives have a fitted effect of over 55% in size
# Target sequence (P10636 561-689 P618L limits assumed): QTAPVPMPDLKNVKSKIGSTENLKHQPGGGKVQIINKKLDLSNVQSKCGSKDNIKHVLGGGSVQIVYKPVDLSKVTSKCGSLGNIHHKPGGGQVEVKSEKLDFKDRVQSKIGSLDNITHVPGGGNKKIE
#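 Using a mix of unlabeled (15 uM) and Alexa 594-labeled (0.24 uM) tau K18 P301L, heparin-triggered fibrillization over 6 hr at 37 C was scored by ThT fluorescence.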
# Tau fibril FP: qHTS for Inhibitors of Tau Fibril Formation, Fluorescence Polarization; Microtubule-associated protein tau (Homo sapiens), P10636; Potency, µM (doses to about 57.7 µM), for the others: at the highest dose activity, negative = inhibition, most hits filed as inhibitors; K18 P301L tau heparin fibrillization, Alexa594 FP, 6 h; 280,000 compounds, 0.39% hits; also: potency is read from the fitted curve at half-maximal effect; nearly all actives have a fitted effect of over 55% in size
#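 Quantitative HTS format: compounds meet 15 uM recombinant K18 P301L tau and Alexa 594-tau tracer in 100 mM sodium acetate pH 7; 20 uM heparin triggers fibrillization at 37 C over 6 hr; FP gives the signal.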
# KDM4E inh: qHTS Assay for Inhibitors of Human Jumonji Domain Containing 2E (JMJD2E); JMJD2E catalytic domain, FDH-coupled NADH fluorescence (FDH is formaldehyde dehydrogenase); Potency, µM (doses to about 57.1 µM), for inactives: at the highest dose activity change, negative = inhibition, most hits filed as inhibitors; 230,000 compounds, 1.6% hits; active = well fitted inhibition curve with a large enough effect, not every such curve was filed as active; inconclusive = small, poorly fitted or top-dose-only effect, or another doubt; inactive = no such curve, though single readings can be large or run the other way;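 also: potency is read from the fitted curve at half-maximal effect; 0% = wells with enzyme and -100% = buffer wells without enzyme; nearly all actives have a fitted effect of over 50% in size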
# Target sequence (B2RXH2 1-337 limits assumed): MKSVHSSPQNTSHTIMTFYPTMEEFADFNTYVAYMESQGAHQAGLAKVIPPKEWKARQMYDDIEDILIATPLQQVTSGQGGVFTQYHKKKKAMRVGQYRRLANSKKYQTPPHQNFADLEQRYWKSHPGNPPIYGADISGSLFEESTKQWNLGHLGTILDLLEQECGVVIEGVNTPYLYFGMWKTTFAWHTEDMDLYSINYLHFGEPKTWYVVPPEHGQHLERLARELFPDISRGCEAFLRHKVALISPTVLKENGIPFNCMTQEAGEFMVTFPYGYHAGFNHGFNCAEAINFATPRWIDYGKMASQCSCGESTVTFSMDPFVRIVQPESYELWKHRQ
# Tau fluor counter: Counterscreen qHTS for Inhibitors of Tau Fibril Formation, Fluorescence Polarization; tau K18 P301L Alexa594 fluorescence, heparin fibrillization; Potency, µM (highest dose often 57.7 µM), for the others: at the top dose activity change, negative = decrease; 280,000 compounds, 0.93% hits; AID 1463, 2008; also: potency is read from the fitted curve at half-maximal effect; nearly all actives have a fitted effect of over 55% in size
#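 Human tau K18 P301L (15 uM unlabeled, 0.24 uM Alexa 594-labeled) in 100 mM sodium acetate pH 7 with 20 uM heparin, 6 hr at 37 C. ThT 30 uM added, 1 hr ambient; Alexa 594 FP and total fluorescence read at 555/632 nm.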
# Coupling enz: qHTS Assay for Inhibitors of Fructose-1,6-bisphosphate Aldolase from Giardia Lamblia: Coupling assay counterscreen | activity change, negative = inhibition, % at 58.2 µM, hits read low | coupling enzyme system counterscreen, AmpLite Red fluorescence | 290,000 compounds, 0.67% hits; in the data active = activity change below about -30%
#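 Compounds tested against the coupling enzymes alone at 57.5 uM final; readout was AmpLite Red fluorescence (525/598 nm) after 20 min at RT.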
# Sfp inh: qHTS Assay for Inhibitors of Bacillus subtilis Sfp phosphopantetheinyl transferase (PPTase); 4'-phosphopantetheinyl transferase ffp (Bacillus subtilis), Q9F4F7; Biochemical Sfp PPTase activity, qHTS; Potency, µM, for inactives: largest response in the series, negative = inhibition, usual class: inhibitors; 310,000 compounds, 3.5% hits; AID 1490, 2009;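 also: the enzyme is Sfp with the accession as filed and its product quenches rhodamine fluorescence; potency is read from the fitted curve at half-maximal effect; 0% = enzyme reaction without inhibitor and -100% = no enzyme wells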
#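 Fluorescence-quenching assay with 15 nM Sfp, 5 uM rhodamine-CoA and 12.5 uM BHQ-2-labelled ybbR peptide in pH 7.6 Hepes/MgCl2 buffer. Enzyme was pre-incubated with compound for 15 min at room temperature. Rate was taken from the 30-min fluorescence change (525/598 nm).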
# An asterisk follows results filed as active; ? = inconclusive; / = not tested or not shown; ! = a repeat was not active; [ ] = another dose, or the depositor's remark. Unless noted, calls follow the shape of the dose curve; as a rule, active = well fitted curve in the direction sought with a large enough effect; inconclusive = small, poorly fitted or top-dose-only effect, or another doubt; inactive = no such curve, though single readings can be large; an effect the other way counts as inactive or inconclusive. Unless noted, % is scaled to controls: 0 for no effect and ±100 for the full control effect.
SMILES,Tau ThT inhib,Tau fibril FP,KDM4E inh,Tau fluor counter,Coupling enz,Sfp inh
COC(=O)C1=C(C)N(Cc2ccc(C)cc2)C(=O)/C1=C\c1cc(OC)c(OC)c(OC)c1,?,-8%,-8%,-16%,-1,-16%
COc1ccc(/C=C/C(=O)c2ccc[nH]2)c(OC)c1OC,-18%,4%,-8%,-7%,0,7%
Cc1ccccc1Nc1cc2ccccc2c(=O)[nH]1,?,?,?,-23%,-43*,-16%
CCn1c(SCC(=O)N2CCC(C)CC2)nnc1-c1ccccc1O,3%,-2%,/,1%,/,/
COC(=O)c1cc(NC(=O)c2cc(-c3ccccc3Cl)oc2C(F)(F)F)ccc1N1CCOCC1,/,?,-25%,13µM*[quencher],3,4%
Oc1cccc(/C=N/Nc2cccc3cccnc23)c1,14µM*,?,?,16µM*[quencher],0,45µM*
COc1cccc(C(=O)/C=C/c2ccc(N3CCCCC3)c([N+](=O)[O-])c2)c1,7.9µM*,-3%,-8%,?,-7,-1%
Cc1ccc(S(=O)(=O)c2cn(CC(=O)Nc3ccc4c(c3)OCO4)c3ccc(C)cc3c2=O)cc1,-3%,-8%,/,-30%,/,/
C(=N\NC1=Nc2cccc3cccc1c23)/c1ccccc1,2µM*,8%,-2%,-23%,-13,?
COc1cc(NS(C)(=O)=O)ccc1Nc1c2ccccc2nc2ccccc12,14µM*,-1%,?,?,/,-2%
CCCC[C@@H](C=O)NC(=O)[C@H](CC(C)C)NC(=O)OCc1ccccc1,?,1%,/,-7%,/,2%
CCOc1ccc(C(c2c(O)cc(C)n(Cc3ccco3)c2=O)N2CCN(C)CC2)cc1 (stereo unspecified),?,-18%,/,-4%,/,/
O=C1NC(=O)[C@@H]2C3c4ccccc4C=CN3[C@H](C(=O)c3cccs3)[C@H]12 (stereo partly specified),28µM*,?,?,-26%,-43*,79µM*
O=C(O)c1cccc(Nc2ccc([N+](=O)[O-])cn2)c1,/,/,/,/,0,12%
O=S(=O)(c1cccs1)N1CN(Cc2ccc(Cl)cc2)c2nc3ccccc3nc21,4%,-16%,?,-11%,5,13%
CC(=O)C1=C(C)NC(SCC(N)=O)=C(C#N)C1c1cccnc1 (stereo unspecified),-4%,-11%,-16%,-5%,1,-11%
Cc1ccc(NS(=O)(=O)c2ccc3[nH]c4c(c3c2)CCCCC4)cc1,0%,2%,/,7.9µM*[quencher],/,/
Cc1ccc(N=Nc2c(C)[nH]n(-c3ccccc3)c2=O)cc1Br,/,/,/,/,-3,-1%
O=C(NC(=S)Nc1ncccn1)c1ccccc1Cl,0%,2%,4%,8%,-10,32µM*
Cc1nnc(SCC(=O)NC(=O)NCc2ccco2)s1,-6%,5%,0%,-4%,1,16%
O=C1SC(Cc2ccccc2)C(=O)N1c1ccccc1 (stereo unspecified),-8%,1%,-1%,-6%,3,20%
Cc1ccccc1-c1nccc(-n2ccnc2)n1,-19%,-9%,-26%,-8%,-4,56µM*
Cc1cc(C)n2c(SCC(=O)Nc3ccc(F)cc3)nnc2n1,-17%,-10%,-6%,-11%,1,16µM*
CN1CCN(c2ncc3nc(-c4cn(C)c5ccccc45)c(=O)n(CCC#N)c3n2)CC1,/,/,/,/,-4,-2%
Cc1ccc2nc(NC(=O)CSc3cc(C)[nH]c(=O)n3)sc2c1,?,?,/,-14%,/,/
Cc1ccc(COC(=O)c2ccc(-c3nnn(Cc4ccc(C)cc4)n3)cc2)cc1,8%,-11%,/,3%,/,/
CCn1c(C)[n+](CCOC(C)=O)c2cc(Cl)c(Cl)cc21,-10%,-12%,16µM*,-10%,4,-21%
